Results taken from PubChem BioAssay AID1159580 (chemical genetic matrix, 2015).
The whole screen tested about 5,500 compounds, of which about 2,000 (36%) were called active. Roughly 18% stayed inconclusive and do not appear here. Rule as the data show it: active = normalized growth mostly below about 0.91 (no sharp cut-off); inconclusive = no clear call, values can overlap the other calls; inactive = mostly above about 0.92. Some of the results follow.

Assay: chemical genetic growth profiling, strain panel (AID 1159580);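 also: tested at 20 µM; growth read once vehicle control cultures reached saturation at 30 °C; 1 = growth at the plate median or of vehicle wells; lower values mean less growth of the strain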
Conditions: S. cerevisiae deletion strains, growth OD

Measured: normalized growth

CC(=O)O[C@@H]1CC[C@]2(C)C3CC[C@]4(C)C(=O)CCC4C3CC[C@H]2C1 (stereo partly specified)
inactive: locus YAL021C, strain ccr4, stronger effect = lower value 0.944 | locus YAL026C, strain drs2, stronger effect = lower value 0.967 | locus YAL030W, strain snc1, stronger effect = lower value 1.01 | locus YBL061C, strain skt5, stronger effect = lower value 0.988 | locus YBR021W, strain FUR4, stronger effect = lower value 0.861 | locus YBR023C, strain chs3, stronger effect = lower value 0.98 | locus YBR171W, strain sec66, stronger effect = lower value 0.97 | locus YBR229C, strain ROT2, stronger effect = lower value 0.934 | locus YBR231C, strain swc5, stronger effect = lower value 1.01 | locus YBR279W, strain paf1, stronger effect = lower value 1 | locus YCL011C, strain gbp2, stronger effect = lower value 0.973 | locus YCL016C, strain dcc1, stronger effect = lower value 1.02 | locus YCL029C, strain bik1, stronger effect = lower value 0.987 | locus YCL061C, strain MRC1, stronger effect = lower value 0.979 | locus YCL069W, strain vba3, stronger effect = lower value 0.96 | locus YCR088W, strain abp1, stronger effect = lower value 0.984 | locus YDL005C, strain med2, stronger effect = lower value 1 | locus YDL040C, strain nat1, stronger effect = lower value 0.982 | locus YDL074C, strain BRE1, stronger effect = lower value 0.867 | locus YDL101C, strain DUN1, stronger effect = lower value 0.964 | locus YDL185W, strain tfp1, stronger effect = lower value 0.981 | locus YDL192W, strain arf1, stronger effect = lower value 0.937 | locus YDR001C, strain nth1, stronger effect = lower value 0.997 | locus YDR069C, strain doa4, stronger effect = lower value 0.969 | locus YDR101C, strain arx1, stronger effect = lower value 0.995 | locus YDR137W, strain rgp1, stronger effect = lower value 0.876 | locus YDR150W, strain NUM1, stronger effect = lower value 0.992 | locus YDR159W, strain sac3, stronger effect = lower value 0.931 | locus YDR195W, strain ref2 1.07 | locus YDR297W, strain sur2, stronger effect = lower value 1.01 | locus YDR318W, strain mcm21, stronger effect = lower value 0.942 | locus YDR334W, strain swr1, stronger effect = lower value 0.972 | locus YDR335W, strain msn5, stronger effect = lower value 0.995 | locus YDR388W, stronger effect = lower value 0.939 | locus YDR392W, strain spt3, stronger effect = lower value 0.929 | locus YEL003W, strain gim4, stronger effect = lower value 0.965 | locus YEL037C, strain rad23, stronger effect = lower value 0.985 | locus YEL061C, strain CIN8 (second series), stronger effect = lower value 0.988 | locus YEL061C, strain CIN8, stronger effect = lower value 0.983 | locus YER015W, strain faa2, stronger effect = lower value 0.996 | locus YER016W, strain bim1, stronger effect = lower value 1.03 | locus YER110C, stronger effect = lower value 0.996 | locus YER111C, strain swi4, stronger effect = lower value 0.986 | locus YER155C, strain BEM2 (second series), stronger effect = lower value 0.992 | locus YER155C, strain BEM2, stronger effect = lower value 1.01 | locus YER167W, strain BCK2, stronger effect = lower value 0.947 | locus YFR010W, strain ubp6, stronger effect = lower value 0.972 | locus YGL078C, strain dbp3, stronger effect = lower value 0.948 | locus YGL086W, strain mad1, stronger effect = lower value 0.987 | locus YGL167C, strain pmr1, stronger effect = lower value 0.999 | locus YGL173C, strain kem1, stronger effect = lower value 0.953 | locus YGL227W, strain vid30, stronger effect = lower value 0.989 | locus YGL240W, strain doc1, stronger effect = lower value 0.985 | locus YGL248W, strain PDE1, stronger effect = lower value 0.959 | locus YGL253W, strain hxk2, stronger effect = lower value 0.966 | locus YGR252W, strain gcn5, stronger effect = lower value 0.83 | locus YHR013C, strain ard1, stronger effect = lower value 1.05 | locus YHR027C, strain rpn1, stronger effect = lower value 0.977 | locus YHR030C, strain SLT2, stronger effect = lower value 0.999 | locus YHR079C, strain IRE1 (second series), stronger effect = lower value 0.987 | locus YHR094C, strain hxt1, stronger effect = lower value 0.978 | locus YHR129C, strain ARP1, stronger effect = lower value 0.974 | locus YHR142W, strain chs7, stronger effect = lower value 0.943 | locus YHR200W, strain rpn10, stronger effect = lower value 0.978 | locus YIL073C, strain SPO22, stronger effect = lower value 0.872 | locus YIL125W, strain kgd1, stronger effect = lower value 0.981 | locus YIR030C, strain dcg1, stronger effect = lower value 0.967 | locus YJL092W, strain hpr5, stronger effect = lower value 0.986 | locus YJL095W, strain BCK1 (second series), stronger effect = lower value 0.949 | locus YJL095W, strain BCK1, stronger effect = lower value 0.828 | locus YJL115W, strain asf1, stronger effect = lower value 0.991 | locus YJL129C, strain trk1, stronger effect = lower value 0.942 | locus YJL134W, strain LCB3, stronger effect = lower value 0.951 | locus YJL154C, strain vps35, stronger effect = lower value 0.988 | locus YJL164C, strain tpk1, stronger effect = lower value 0.949 | locus YJL166W, strain qcr8, stronger effect = lower value 0.922 | locus YJL168C, strain set2, stronger effect = lower value 0.995 | locus YJL187C, strain SWE1 (second series), stronger effect = lower value 0.955 | locus YJR043C, strain POL32, stronger effect = lower value 0.962 | locus YJR075W, strain HOC1, stronger effect = lower value 0.982 | locus YKL009W, strain mrt4, stronger effect = lower value 0.941 | locus YKL068W, stronger effect = lower value 0.979 | locus YKL085W, strain MDH1 (second series), stronger effect = lower value 0.954 | locus YKL085W, strain MDH1, stronger effect = lower value 0.954 | locus YKL160W, strain elf1, stronger effect = lower value 1.03 | locus YKL190W, strain CNB1, stronger effect = lower value 0.973 | locus YKR001C, strain vps1, stronger effect = lower value 0.984 | locus YKR026C, strain gcn3, stronger effect = lower value 0.982 | locus YKR091W, strain srl3, stronger effect = lower value 0.989 | locus YLL001W, strain dnm1, stronger effect = lower value 0.974 | locus YLL026W, stronger effect = lower value 0.999 | locus YLL041C, strain sdh2, stronger effect = lower value 0.986 | locus YLR027C, strain aat2, stronger effect = lower value 0.962 | locus YLR039C, strain RIC1, stronger effect = lower value 0.772 | locus YLR058C, strain SHM2, stronger effect = lower value 0.96 | locus YLR102C, strain apc9, stronger effect = lower value 0.991 | locus YLR221C, strain rsa3, stronger effect = lower value 0.91 | locus YLR258W, strain gsy2, stronger effect = lower value 0.974 | locus YLR262C, strain YPT6, stronger effect = lower value 0.672 | locus YLR268W, strain sec22, stronger effect = lower value 0.979 | locus YLR330W, strain CHS5, stronger effect = lower value 0.933 | locus YLR342W, strain FKS1 (second series), stronger effect = lower value 0.804 | locus YLR342W, strain FKS1, stronger effect = lower value 0.962 | locus YLR357W, strain rsc2, stronger effect = lower value 1.02 | locus YLR370C, strain arc18, stronger effect = lower value 1.02 | locus YLR371W, strain rom2, stronger effect = lower value 0.992 | locus YLR384C, strain iki3, stronger effect = lower value 1.02 | locus YLR418C, strain cdc73, stronger effect = lower value 0.843 | locus YML016C, strain PPZ1, stronger effect = lower value 0.969 | locus YML120C, strain ndi1, stronger effect = lower value 0.943 | locus YML124C, strain tub3, stronger effect = lower value 1 | locus YMR058W, strain fet3, stronger effect = lower value 0.95 | locus YMR078C, strain ctf18, stronger effect = lower value 1 | locus YMR125W, strain sto1, stronger effect = lower value 1 | locus YMR129W, stronger effect = lower value 1 | locus YMR223W, strain ubp8, stronger effect = lower value 0.916 | locus YMR231W, strain pep5, stronger effect = lower value 0.993 | locus YMR307W, strain GAS1, stronger effect = lower value 0.797 | locus YNL067W, strain RPL9B, stronger effect = lower value 1 | locus YNL071W, strain lat1, stronger effect = lower value 0.949 | locus YNL209W, strain ssb2, stronger effect = lower value 0.989 | locus YNL233W, strain BNI4, stronger effect = lower value 0.941 | locus YNL248C, strain rpa49, stronger effect = lower value 0.963 | locus YNL250W, strain rad50, stronger effect = lower value 0.963 | locus YNL271C, strain bni1, stronger effect = lower value 0.979 | locus YNL298W, strain CLA4, stronger effect = lower value 0.913 | locus YNL322C, strain KRE1 (second series), stronger effect = lower value 1.02 | locus YNR049C, strain mso1, stronger effect = lower value 1.01 | locus YOL012C, strain htz1 1.51 | locus YOR061W, strain CKA2, stronger effect = lower value 0.942 | locus YOR069W, strain VPS5, stronger effect = lower value 0.977 | locus YOR070C, strain gyp1, stronger effect = lower value 1 | locus YOR080W, strain dia2, stronger effect = lower value 1.01 | locus YOR083W, strain WHI5, stronger effect = lower value 0.975 | locus YOR106W, strain vam3, stronger effect = lower value 0.978 | locus YOR136W, strain idh2, stronger effect = lower value 0.998 | locus YOR144C, strain elg1, stronger effect = lower value 1 | locus YOR265W, strain rbl2, stronger effect = lower value 0.983 | locus YOR290C, strain snf2, stronger effect = lower value 0.958 | locus YOR316C, strain cot1, stronger effect = lower value 0.986 | locus YPL051W, strain arl3, stronger effect = lower value 1 | locus YPL078C, strain atp4, stronger effect = lower value 0.964 | locus YPL106C, strain sse1, stronger effect = lower value 1.03 | locus YPL240C, strain hsp82, stronger effect = lower value 0.99 | locus YPL241C, strain CIN2, stronger effect = lower value 0.985 | locus YPR119W, strain clb2, stronger effect = lower value 0.994 | locus YPR141C, strain kar3, stronger effect = lower value 0.991 | locus YPR163C, strain tif3, stronger effect = lower value 0.981 | locus YPR167C, strain met16, stronger effect = lower value 0.942 | strain wtn01, stronger effect = lower value 1.01
active: locus YBR009C, strain hhf1, stronger effect = lower value 0.866 | locus YDL035C, strain GPR1, stronger effect = lower value 0.85 | locus YDR162C, strain NBP2, stronger effect = lower value 0.661 | locus YDR502C, strain sam2, stronger effect = lower value 0.883 | locus YGR135W, strain pre9, stronger effect = lower value 0.876 | locus YIL066C, strain RNR3, stronger effect = lower value 0.852 | locus YLR262C, strain YPT6 (second series), stronger effect = lower value 0.725 | locus YLR320W, strain mms22, stronger effect = lower value 0.868 | locus YML032C, strain rad52, stronger effect = lower value 0.885 | locus YMR205C, strain PFK2, stronger effect = lower value 0.867 | locus YNL307C, strain MCK1, stronger effect = lower value 0.848 | locus YNR052C, strain pop2, stronger effect = lower value 0.877 | locus YOL147C, strain pex11, stronger effect = lower value 0.865 | locus YOR001W, strain rrp6, stronger effect = lower value 0.891 | locus YOR184W, strain ser1, stronger effect = lower value 0.713 | locus YOR270C, strain vph1, stronger effect = lower value 0.72
